Laboratory results: PubChem BioAssay (NCATS)
Inconclusive results are not listed. The source made the active and inactive calls. Calls follow the shape of the dose curve; as a rule, active = well fitted curve in the direction sought with a large enough effect; inconclusive = small, poorly fitted or top-dose-only effect, or another doubt; inactive = no such curve, though single readings can be large; an effect the other way counts as inactive or inconclusive.

Columns and labels:
[1] = qHTS of pediatric cancer cell lines to identify multiple opportunities for drug repurposing: Primary screen for Rh41 cells (AID 1347108); also: nearly all actives have a fitted effect of over 70% in size; also: potency is read from the fitted curve at half-maximal effect
How it was run: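 Cells plated at 500-1,000/well in growth medium, compounds added after 5 h. MIPE tested at 11 points (from 0.78 nM), NPC at 8 points (from 0.59 nM). CellTiter-Glo luminescence after 48 h; concentration-response curves from primary screen.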

[2] = qHTS of pediatric cancer cell lines to identify multiple opportunities for drug repurposing: Confirmatory screen for A673 cells (AID 1347110); also: potency is read from the fitted curve at half-maximal effect; nearly all actives have a fitted effect of over 65% in size
How it was run: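 Cells plated at 500-1,000/well were treated five hours later with multi-point dilutions up to 46 µM final. After two days, CellTiter-Glo was added and luminescence read.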

[3] = qHTS of pediatric cancer cell lines to identify multiple opportunities for drug repurposing: Confirmatory screen for SK-N-MC cells (AID 1347111);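 also: potency is read from the fitted curve at half-maximal effect; cells exposed to compound for 48 h before the readout; nearly all actives have a fitted effect of over 70% in size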
How it was run: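 SK-N-MC cells at 500-1,000 cells/well in growth media were pre-incubated 5 h, then exposed to compounds at 11-point dilutions for 48 h at 37 degrees C, 5% CO2. Viability was read as CellTiter-Glo luminescence.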

[4] = qHTS of pediatric cancer cell lines to identify multiple opportunities for drug repurposing: Confirmatory screen for DAOY cells (AID 1347114); also: nearly all actives have a fitted effect of over 65% in size; also: potency is read from the fitted curve at half-maximal effect
How it was run: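 Viability measured as metabolically active cells via CellTiter-Glo luminescence following 48 hours of compound exposure, 11-point dilutions in confirmatory testing. 500-1,000 cells/well plated 5 hours before dosing; controls were DMSO and 2.3 µM bortezomib.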

[5] = qHTS of pediatric cancer cell lines to identify multiple opportunities for drug repurposing: Confirmatory screen for NB-EBc1 cells (AID 1347115); also: nearly all actives have a fitted effect of over 45% in size; also: potency is read from the fitted curve at half-maximal effect
How it was run: (§1)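 Viability after 48 h compound treatment at 37C, 500-1,000 cells/well, read as ATP luminescence with CellTiter-Glo. Primary screens used 11-point (MIPE, 0.78 nM-46 µM) or 8-point (NPC, 0.59 nM-46 µM) final concentrations; follow-up screens used 11-point dilutions.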

[6] = qHTS of pediatric cancer cell lines to identify multiple opportunities for drug repurposing: Confirmatory screen for BT-37 cells (AID 1347117); also: nearly all actives have a fitted effect of over 55% in size; also: potency is read from the fitted curve at half-maximal effect
How it was run: as §1

[7] = qHTS of pediatric cancer cell lines to identify multiple opportunities for drug repurposing: Confirmatory screen for TC32 cells (AID 1347118); also: potency is read from the fitted curve at half-maximal effect; nearly all actives have a fitted effect of over 65% in size
How it was run: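 Measured quantity: luminescence from CellTiter-Glo, reflecting metabolically active TC32 cells following 48 h of compound. Curves came straight from multi-point titrations, with 8 or 11 points in primary and 11 in confirmatory screening.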

[8] = qHTS of pediatric cancer cell lines to identify multiple opportunities for drug repurposing: Confirmatory screen for Rh41 cells (AID 1347123);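 also: potency is read from the fitted curve at half-maximal effect; 48 h compound exposure; nearly all actives have a fitted effect of over 60% in size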
How it was run: as §1

[9] = qHTS of pediatric cancer cell lines to identify multiple opportunities for drug repurposing: Confirmatory screen for Rh18 cells (AID 1347125); also: nearly all actives have a fitted effect of over 55% in size; also: potency is read from the fitted curve at half-maximal effect
How it was run: as §1

[10] = qHTS of pediatric cancer cell lines to identify multiple opportunities for drug repurposing: Confirmatory screen for Rh30 cells (AID 1347126); also: nearly all actives have a fitted effect of over 55% in size; also: potency is read from the fitted curve at half-maximal effect
How it was run: as §1

[11] = qHTS of pediatric cancer cell lines to identify multiple opportunities for drug repurposing: Confirmatory screen for SK-N-SH cells (AID 1347129); also: nearly all actives have a fitted effect of over 60% in size; also: potency is read from the fitted curve at half-maximal effect
How it was run: as §1

[12] = target: N-terminal Xaa-Pro-Lys N-methyltransferase 1 (Homo sapiens) (UniProt Q9BV86); assay: qHTS Assay for Inhibitors of N-terminal methyltransferase 1 (NTMT1): LOPAC validation of the NTMT1 SAHH-coupled ThioGlo3 Assay (AID 1347143);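 also: SAH from peptide methylation measured as thiol fluorescence via SAHH coupling and ThioGlo3; potency is read from the fitted curve at half-maximal effect; nearly all actives have a fitted effect of over 70% in size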
How it was run: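 Recombinant human NTMT1 (125nM) was pre-incubated 1 min at room temperature with compounds over a concentration range, then a mix of 100uM SAM, 10uM SAHH and 15uM ThioGlo3 (concentrations in added reagent) was added. ThioGlo3 fluorescence (ex 340/em 450nm) after 30 min was normalized to the initial reading.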

[13] = qHTS of pediatric cancer cell lines to identify multiple opportunities for drug repurposing: Confirmatory screen for LAN-5 cells (AID 1347113); also: potency is read from the fitted curve at half-maximal effect; nearly all actives have a fitted effect of over 65% in size
How it was run: as §1

[14] = qHTS of pediatric cancer cell lines to identify multiple opportunities for drug repurposing: Confirmatory screen for MG 63 (6-TG R) cells (AID 1347119); also: nearly all actives have a fitted effect of over 55% in size; also: potency is read from the fitted curve at half-maximal effect
How it was run: as §1

[15] = qHTS of pediatric cancer cell lines to identify multiple opportunities for drug repurposing: Confirmatory screen for control Hh wild type fibroblast cells (AID 1347121); also: nearly all actives have a fitted effect of over 70% in size
How it was run: as §1

[16] = qHTS of pediatric cancer cell lines to identify multiple opportunities for drug repurposing: Confirmatory screen for U-2 OS cells (AID 1347122); also: nearly all actives have a fitted effect of over 65% in size; also: potency is read from the fitted curve at half-maximal effect
How it was run: as §1

[17] = qHTS of pediatric cancer cell lines to identify multiple opportunities for drug repurposing: Confirmatory screen for BT-12 cells (AID 1347112); also: nearly all actives have a fitted effect of over 55% in size
How it was run: as §1

[18] = qHTS of pediatric cancer cell lines to identify multiple opportunities for drug repurposing: Confirmatory screen for OHS-50 cells (AID 1347128); also: potency is read from the fitted curve at half-maximal effect
How it was run: as §1

[19] = qHTS of pediatric cancer cell lines to identify multiple opportunities for drug repurposing: Confirmatory screen for NB1643 cells (AID 1347109); also: potency is read from the fitted curve at half-maximal effect; nearly all actives have a fitted effect of over 45% in size
How it was run: as §1

Measured: Potency

N-terminal Xaa-Pro-Lys N-methyltransferase 1 (Homo sapiens), sequence (Q9BV86 whole entry, looked up): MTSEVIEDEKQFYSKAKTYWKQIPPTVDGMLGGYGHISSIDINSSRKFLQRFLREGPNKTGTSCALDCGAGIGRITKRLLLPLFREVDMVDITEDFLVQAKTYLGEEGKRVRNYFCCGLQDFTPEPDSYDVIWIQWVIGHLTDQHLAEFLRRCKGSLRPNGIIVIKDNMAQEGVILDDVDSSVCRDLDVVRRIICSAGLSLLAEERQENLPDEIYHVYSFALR

CNC1CCC(N(Cc2cccc(-c3ccncc3)c2)C(=O)c2sc3c(F)ccc(F)c3c2Cl)CC1 (stereo not drawn)
active: [1] 18.7 µM | [2] 20.8 µM | [3] 11.7 µM | [4] 20.8 µM | [6] 20.8 µM | [7] 13.1 µM | [8] 10.4 µM | [10] 23.3 µM
inactive: [5] | [9] | [11]

COC(=O)[C@@H]1[C@H]2C[C@H]3c4[nH]c5ccccc5c4CCN3C[C@@H]2CC[C@@H]1O
active: [12] 79.4 µM
inactive: [1]

CCOc1ccc(Nc2nc(-c3c(C)nc4ccccn34)cs2)cc1
active: [2] 0.131 µM | [3] 0.0928 µM | [13] 1.47 µM | [4] 0.0465 µM | [6] 0.293 µM | [7] 0.117 µM | [14] 0.104 µM | [16] 0.165 µM
inactive: [1] | [15] | [9] | [10]

COc1ccc(-c2coc3cc(O)cc(O)c3c2=O)cc1
active: [2] 0.117 µM | [3] 1.04 µM | [7] 1.04 µM
not listed: [8] | [11] | [12] | [13] | [19]
inactive: all other assays above

COc1ncc(-c2ccc3nccc(-c4ccnnc4)c3c2)cc1NS(=O)(=O)c1ccc(F)cc1F
active: [1] 0.0118 µM | [19] 0.465 µM | [2] 0.208 µM | [3] 0.0329 µM | [13] 0.0737 µM | [5] 8.27 µM | [6] 0.465 µM | [7] 0.0369 µM | [14] 0.0037 µM | [8] 0.0369 µM | [9] 0.104 µM | [10] 0.0414 µM | [18] 0.233 µM | [11] 0.187 µM
